Values joined by “and” are separate entries in the source; they are usually repeats but may differ in a detail not shown here. Equal values may be shown once. Results filed as inconclusive are left out. Entries that show only a call come without a potency. Active and inactive are the calls of the source. Unless noted, the call rests on the fitted dose curve; in most records, active means well fitted curve in the direction sought with a large enough effect in the repeat runs; inconclusive means weak or mixed curves; inactive means no such curve, though single readings can be large; an effect the other way counts as inactive or inconclusive.
Experiments:
[1] = A CellTox Green Cytotoxicity Assay to monitor cytotoxicity in HepG2 cells - 8 hour (AID 1224890); further: nearly all actives have a fitted effect of over 45% in size
Procedure, shortened: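 First, HepG2 cells (600/well) mixed with reagent were plated; second, after 5 h at 37 C they received compounds via pintool; third, fluorescence was measured at 0 h through 40 h at 8 h intervals.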

[2] = qHTS assay to identify small molecule antagonists of the estrogen receptor alpha (ER-alpha) signaling pathway using the BG1 cell line in the presence of 0.1 nM 17-beta-estradiol - cell viability counter screen (AID 1259241); further: nearly all actives have a fitted effect of over 40% in size
Procedure, shortened: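 Following 5 days in phenol red-free medium with charcoal-stripped serum, VM7Luc4E2 cells received test compounds alongside 0.1 nM 17beta-estradiol (final) at 37C for 22 hr. Live cells were then quantified via protease-substrate fluorescence.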

[3] = qHTS assay to identify small molecule antagonists of the androgen receptor (AR) signaling pathway using the MDA cell line in the presence of 0.5 nM R1881 - cell viability counter screen (AID 1259242); further: nearly all actives have a fitted effect of over 45% in size
Procedure, shortened: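 qHTS format. MDA-kb2 (MMTV-luc, AR/GR responsive) + cpd + 0.5 nM R1881 final, 16 hr 37C/0% CO2 → CellTiter-Fluor 30 min → fluorescence intensity.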

[4] = target: Estrogen receptor (Homo sapiens) (UniProt P03372); experiment: qHTS assay to identify small molecule antagonists of the estrogen receptor alpha (ER-alpha) signaling pathway using the BG1 cell line in the presence of 0.1 nM 17-beta-estradiol (AID 1259244); further: nearly all actives have a fitted effect of over 50% in size
Estrogen receptor (Homo sapiens), sequence (P03372 whole entry, looked up): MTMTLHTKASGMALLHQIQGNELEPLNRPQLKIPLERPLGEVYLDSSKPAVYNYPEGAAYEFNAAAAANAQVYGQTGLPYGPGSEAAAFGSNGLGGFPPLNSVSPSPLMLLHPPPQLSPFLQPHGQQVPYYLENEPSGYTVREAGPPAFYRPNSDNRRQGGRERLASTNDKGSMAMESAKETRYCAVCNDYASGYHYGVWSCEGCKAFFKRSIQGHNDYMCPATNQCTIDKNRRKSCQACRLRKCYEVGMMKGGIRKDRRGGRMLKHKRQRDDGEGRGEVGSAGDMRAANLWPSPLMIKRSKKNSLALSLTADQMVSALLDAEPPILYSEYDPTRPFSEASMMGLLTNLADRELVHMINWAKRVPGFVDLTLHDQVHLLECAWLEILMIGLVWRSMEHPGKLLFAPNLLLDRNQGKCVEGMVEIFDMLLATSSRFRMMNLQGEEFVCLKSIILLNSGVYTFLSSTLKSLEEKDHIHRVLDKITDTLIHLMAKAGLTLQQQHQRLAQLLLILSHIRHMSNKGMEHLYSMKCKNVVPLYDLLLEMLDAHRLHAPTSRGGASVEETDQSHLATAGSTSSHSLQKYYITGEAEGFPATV
Procedure, shortened: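 Reporter is a stably transfected luciferase under four estrogen responsive elements in VM7Luc4E2 cells expressing native full-length ER-alpha; inhibition of 0.1 nM (final) 17beta-estradiol-driven signal over 22 h is read by luminescence.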

[5] = qHTS assay to identify small molecule phospholipidosis (PLD) inducers (AID 1259344; active means well fitted curve in the direction sought with a large enough effect; an effect the other way counts as inactive or inconclusive; further: potency means the concentration at half of the fitted maximal effect)
Procedure, shortened: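 Read-out is LipidTOX Red fluorescence (ex 595/em 615) imaged in HepG2 cells after 24 h compound exposure at 37 C, with Hoechst nuclear counterstain (ex 352/em 461) allowing per-cell normalisation.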

[6] = qHTS assay to identify small molecule HDAC inhibitors (AID 1259364);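 further: wild-type HCT-116 cells with endogenous class I/II HDAC activity; top concentration of the series differs between compounds; nearly all actives have a fitted effect of over 45% in size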
Procedure, shortened: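 Quantitative high-throughput format: overnight-seeded HCT-116 cells got compounds for 2 hr at 37C; HDAC-Glo I/II reagent added, 30 min RT, luminescence measured.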

[7] = qHTS assay to identify small molecule HDAC inhibitors - cell viability counter screen (AID 1259365); further: series mostly up to about 92 µM; nearly all actives have a fitted effect of over 50% in size
Procedure, shortened: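 HCT-116 wild-type, overnight attachment; 2hr drug exposure, 37C; CellTiter-Glo luminescent ATP readout after 30min RT.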

[8] = qHTS assay to identify small molecule agonists of the sonic hedgehog signaling (Shh) pathway - cell viability counter screen (AID 1259366); further: nearly all actives have a fitted effect of over 50% in size
Procedure, shortened: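 Compounds in DMSO were pin-transferred onto 3T3 Gli1-Luc cells that had settled 4hr; plates then stood 24hr at 37C and 5% CO2. One hour before the end, CellTiter-Fluor was added and fluorescence recorded.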

[9] = qHTS assay to identify small molecule antagonists of the sonic hedgehog signaling (Shh) pathway - cell viability counter screen (AID 1259367); further: nearly all actives have a fitted effect of over 55% in size
Procedure, shortened: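 Fluorescence read-out (CellTiter-Fluor, 1 hr at 37C) taken after 23 hr compound treatment of 3T3 Gli1-Luc cells stimulated with conditioned medium. Cells were seeded at 2,000 per well and pre-incubated 4 hr.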

[10] = qHTS assay to identify small molecule antagonists of the sonic hedgehog signaling (Shh) pathway (AID 1259369; calls by dose curve; further: nearly all actives have a fitted effect of over 45% in size; further: potency means the concentration at half of the fitted maximal effect)
Procedure, shortened: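 Stable Gli1-Luc reporter NIH/3T3 clone; quantitative HTS in stimulated mode with conditioned medium. Luminescence measured after 24hr compound treatment at 37 C.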

[11] = qHTS assay to identify small molecule agonists of the androgen receptor (AR) signaling pathway in the presence of an antagonist - cell viability counter screen (AID 1259379);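 further: MDA-kb2 human breast cancer cells carrying an MMTV luciferase reporter; series mostly up to about 92 µM; nearly all actives have a fitted effect of over 25% in size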
Procedure, shortened: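 Nilutamide-containing (3.0uM final) MDA-kb2 cultures, 3,000 cells/well, were treated with compounds across 15 concentrations. After 16 hr at 37C with no CO2, cell viability was determined by CellTiter-Fluor fluorescence in the luciferase assay wells.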

[12] = qHTS assay to identify small molecule agonists of the estrogen receptor beta (ER-beta) signaling pathway - cell viability counter screen (AID 1259380); further: nearly all actives have a fitted effect of over 30% in size; further: potency means the concentration at half of the fitted maximal effect
Procedure, shortened: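 Steps: plate ER-beta-UAS-bla HEK293T cells, rest 6 hr; add compounds in DMSO; incubate 16 hr at 37C, 5% CO2; add FRET substrate 2 hr; add CellTiter-Glo, wait 30 min at room temperature; read luminescence.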

[13] = target: Estrogen receptor (Homo sapiens) (UniProt P03372); experiment: qHTS assay to identify small molecule agonists of the estrogen receptor alpha (ER-alpha) signaling pathway in the presence of an antagonist (AID 1259383; calls by dose curve; further: top concentration of the series differs between compounds; nearly all actives have a fitted effect of over 15% in size)
Procedure, shortened: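 Readout was ERE-driven luciferase luminescence in VM7Luc4E2 cells, which express full-length ER-alpha endogenously. Compounds were tested at 15 concentrations for 22hr alongside 10.0nM ICI-182,780 (final concentration).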

[14] = qHTS assay to identify small molecule agonists or antagonists of the thyroid stimulating hormone receptor (TSHR) signaling pathway - wild type cell line counter screen (AID 1259384; calls by dose curve)
Procedure, shortened: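 Wild-type Hek293 cells, 800/well, 18 h at 37C, then compound with Ro20-1724 for 30 min RT. cAMP by HTRF (cAMP-d2/anti-cAMP cryptate), 1 h RT, fluorescence read. 15 concentrations, triplicates.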

[15] = qHTS assay to identify small molecule agonists of the sonic hedgehog signaling (Shh) pathway (AID 1259368; calls by dose curve;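 further: NIH/3T3-derived 3T3Gli1-Luc cells carrying a stable Gli1-driven firefly luciferase reporter; series mostly up to about 92 µM; nearly all actives have a fitted effect of over 15% in size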)
Procedure, shortened: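 Quantitative high-throughput format using a Gli1-driven firefly luciferase reporter line derived from NIH/3T3 cells. After a 24 hr compound treatment at 37 C and 5% CO2, luminescence reported Gli1 response element activity.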

[16] = target: Estrogen receptor beta (Homo sapiens) (UniProt Q92731); experiment: qHTS assay to identify small molecule agonists of the estrogen receptor beta (ER-beta) signaling pathway (AID 1259377; active means well fitted activation curve with a large enough effect in the signal ratio in the repeat runs, not every such curve was filed as active; the % refers to the signal ratio; further: potency means the concentration at half of the fitted maximal effect)
Estrogen receptor beta (Homo sapiens), sequence (Q92731 whole entry, looked up): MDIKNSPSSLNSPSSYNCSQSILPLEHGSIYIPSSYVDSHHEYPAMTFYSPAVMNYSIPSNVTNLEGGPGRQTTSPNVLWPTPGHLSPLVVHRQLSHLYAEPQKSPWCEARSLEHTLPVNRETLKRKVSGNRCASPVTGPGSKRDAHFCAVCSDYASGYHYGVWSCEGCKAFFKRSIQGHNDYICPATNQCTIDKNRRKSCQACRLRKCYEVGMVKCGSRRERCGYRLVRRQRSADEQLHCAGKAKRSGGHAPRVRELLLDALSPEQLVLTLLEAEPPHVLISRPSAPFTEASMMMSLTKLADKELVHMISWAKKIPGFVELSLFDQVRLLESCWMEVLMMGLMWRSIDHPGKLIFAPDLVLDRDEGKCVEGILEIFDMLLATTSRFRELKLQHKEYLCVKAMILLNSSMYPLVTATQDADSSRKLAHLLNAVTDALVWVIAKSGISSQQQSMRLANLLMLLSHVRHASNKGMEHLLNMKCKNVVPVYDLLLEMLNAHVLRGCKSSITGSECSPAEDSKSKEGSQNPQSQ
Procedure, shortened: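 qHTS in ER-beta-UAS-bla HEK293T cells: 6 hr settling, then 16 hr compound at 37C, then LiveBLAzer substrate 2 h at RT before fluorescence reading.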

[17] = target: Estrogen receptor beta (Homo sapiens) (UniProt Q92731); experiment: qHTS assay to identify small molecule antagonists of the estrogen receptor beta (ER-beta) signaling pathway (AID 1259378; active means well fitted inhibition curve with a large enough effect in the signal ratio in the repeat runs, not every such curve was filed as active; the % refers to the signal ratio)
Procedure, shortened: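 ER-beta-UAS-bla HEK293T cells in 2% charcoal-stripped FBS medium treated with compound plus 1nM final 17-beta-estradiol for 16 hr at 37C. Beta-lactamase reporter read by FRET substrate fluorescence after 2 hours at room temperature.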

[18] = qHTS assay to identify small molecule antagonists of the estrogen receptor beta (ER-beta) signaling pathway - cell viability counter screen (AID 1259382); further: series mostly up to about 92 µM; nearly all actives have a fitted effect of over 55% in size
Procedure, shortened: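 Viability is scored by CellTiter-Glo luminescence (30 min, room temperature) in ER-beta-UAS-bla HEK293T wells already read for reporter fluorescence. Compound exposure lasts 16 hr at 37C alongside 1nM 17-beta-estradiol in charcoal-stripped serum medium.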

[19] = target: Androgen receptor (Homo sapiens) (UniProt P10275); experiment: qHTS assay to identify small molecule antagonists of the androgen receptor (AR) signaling pathway using the MDA cell line in the presence of 0.5 nM R1881 (AID 1259243); further: nearly all actives have a fitted effect of over 50% in size
Androgen receptor (Homo sapiens), sequence (P10275 whole entry, looked up): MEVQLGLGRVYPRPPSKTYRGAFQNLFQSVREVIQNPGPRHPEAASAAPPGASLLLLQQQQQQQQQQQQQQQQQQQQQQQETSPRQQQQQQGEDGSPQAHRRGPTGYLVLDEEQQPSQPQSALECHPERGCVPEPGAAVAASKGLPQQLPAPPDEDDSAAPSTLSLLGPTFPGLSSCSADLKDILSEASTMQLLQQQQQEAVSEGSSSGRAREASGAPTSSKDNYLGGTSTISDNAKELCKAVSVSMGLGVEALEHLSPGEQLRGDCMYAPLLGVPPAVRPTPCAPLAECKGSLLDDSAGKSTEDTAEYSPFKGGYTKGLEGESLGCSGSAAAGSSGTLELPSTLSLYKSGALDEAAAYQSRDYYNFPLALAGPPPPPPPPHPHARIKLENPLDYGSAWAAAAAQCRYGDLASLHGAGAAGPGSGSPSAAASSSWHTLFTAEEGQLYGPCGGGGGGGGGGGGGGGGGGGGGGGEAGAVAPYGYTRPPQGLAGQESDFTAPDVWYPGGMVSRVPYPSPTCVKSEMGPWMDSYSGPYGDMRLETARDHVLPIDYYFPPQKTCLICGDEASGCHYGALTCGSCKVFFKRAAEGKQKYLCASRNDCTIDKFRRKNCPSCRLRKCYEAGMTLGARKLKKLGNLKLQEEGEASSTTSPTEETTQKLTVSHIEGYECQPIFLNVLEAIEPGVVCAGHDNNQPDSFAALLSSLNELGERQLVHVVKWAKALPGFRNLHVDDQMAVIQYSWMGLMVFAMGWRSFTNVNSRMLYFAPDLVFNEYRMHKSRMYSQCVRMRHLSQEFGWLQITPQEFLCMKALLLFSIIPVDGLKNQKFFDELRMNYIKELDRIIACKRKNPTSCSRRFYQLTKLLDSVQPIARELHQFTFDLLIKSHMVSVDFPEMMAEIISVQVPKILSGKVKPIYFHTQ
Procedure, shortened: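 Antagonist mode quantitative HTS in MDA-kb2 MMTV-luciferase cells, agonist R1881 at 0.5 nM final, 16 hr exposure at 37C and 0% CO2, luminescent detection.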

[20] = target: Androgen receptor (Homo sapiens) (UniProt P10275); experiment: qHTS assay to identify small molecule agonists of the androgen receptor (AR) signaling pathway in the presence of an antagonist (AID 1259381; calls by dose curve; further: nearly all actives have a fitted effect of over 15% in size)
Procedure, shortened: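 Reporter-gene luminescence from MDA-kb2 cells exposed 16hr at 37C (0% CO2) to 15-point compound titrations with 3.0uM final nilutamide as AR antagonist.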

| Compound | Potency [1] | outcome [2] | outcome [3] | Potency [4] | Potency [5] | Potency [6] | outcome [7] | Potency [8] | Potency [9] | Potency [10] | Potency [11] | Potency [12] | outcome [13] | outcome [14] | outcome [15] | Potency [16] | outcome [17] | outcome [18] | Potency [19] | outcome [20] |
| --- | --- | --- | --- | --- | --- | --- | --- | --- | --- | --- | --- | --- | --- | --- | --- | --- | --- | --- | --- | --- |
| C[C@H]1C(=O)O[C@@H]2CCN3CC=C(COC(=O)[C@](C)(O)[C@]1(C)O)[C@H]23 | inactive | inactive | inactive | inactive | inactive | inactive | inactive | inactive | inactive | inactive | inactive | inactive | inactive | inactive |  |  |  |  |  |  |
| Cc1cccc(C)c1N | inactive | inactive | inactive | inactive |  | inactive | inactive | inactive | inactive | inactive | inactive | inactive | inactive | inactive | inactive | inactive | inactive | inactive |  |  |
| C[C@]12CC[C@H](O)CC1=CC[C@@H]1[C@@H]2CC[C@]2(C)C(=O)CC[C@@H]12 | inactive | inactive | inactive | inactive | 10 µM (active) | inactive | inactive | inactive | inactive | 1.37 µM (active) and 19.3 µM (active) | inactive | 48.6 µM (active) and 27.3 µM (active) |  | inactive | inactive | 386 nM (active) and 473 nM (active) |  |  |  |  |
| Cc1ccc(O)c(C)c1 | inactive | inactive | inactive | inactive |  | inactive | inactive | inactive | inactive | inactive | inactive | inactive | inactive |  | inactive | inactive | inactive | inactive |  |  |
| C=CC(=O)OCCCCCC(C)C | inactive | inactive | inactive | inactive |  | inactive | inactive | inactive | inactive | inactive | inactive | inactive | inactive | inactive | inactive | inactive | inactive |  | inactive | inactive |
| O=C/C=C/c1ccccc1 | inactive | inactive | inactive | inactive | inactive | inactive | inactive | inactive | inactive | inactive | inactive | inactive | inactive | inactive |  |  |  | inactive |  |  |
| CNCC(O)c1ccc(O)cc1 (stereo not drawn) | inactive | inactive | inactive | inactive | inactive | inactive | inactive | inactive | inactive | inactive | inactive | inactive | inactive |  |  | inactive | inactive | inactive |  |  |
| Cc1cccc(C)c1NC(=O)CN1CCCC1=O | inactive | inactive | inactive | inactive | inactive | inactive | inactive | inactive | inactive | inactive | inactive | inactive | inactive |  | inactive | inactive | inactive |  |  |  |
| Cc1cc(Cl)ccc1OC(C)C(=O)O (stereo not drawn) | inactive | inactive | inactive | inactive |  | inactive | inactive | inactive | inactive | inactive | inactive | inactive | inactive |  | inactive | inactive | inactive | inactive |  |  |

From PubChem BioAssay (Tox21)
